# In PubChem BioAssay (Tox21):
# Values joined by “and” are separate entries in the source; they are usually repeats but may differ in a detail not shown here. Equal entries are not always repeated. Results filed as inconclusive are left out. More than one record can exist for a structure, and the calls need not agree. Active and inactive are the calls of the source. The call rests on the fitted dose curve; in most records, active means well fitted inhibition curve with a large enough effect in the repeat runs; inconclusive means weak or mixed curves, or effect the other way; inactive means no such curve, though single readings can be large or run the other way.
# Target: Nuclear receptor ROR-gamma (Homo sapiens) (UniProt P51449)
# Assay: qHTS assay to identify small molecule antagonists of the retinoid-related orphan receptor gamma (ROR-gamma) signaling pathway (AID 1159521; further: nearly all actives have a fitted effect of over 50% in size; on activity change, negative = inhibition: top concentration of the series differs between compounds)
# Conditions: Tet-on RORgamma CHO cells, RORE-luciferase, 16 h; series mostly up to 92.4 µM; activity change, negative = inhibition: at the top concentration
# Source text: U.S. Tox21 Program National Center for Advancing Translational Sciences [NCATS] NIH Chemical Genomics Center [NCGC] U.S. Environmental Protection Agency [EPA] National Institutes of Environmental Health Sciences [NIEHS] National Toxicology Program [NTP] U.S. Food and Drug Administration [FDA] Tox21 Assay Overview: Nuclear steroid hormone receptors are involved in many biological processes including inflammatory responses, cell proliferation, and apoptosis. Environmental factors or compounds disrupting these nuclear receptor pathways and gene expression may promote susceptibility to immunotoxicants and autoimmune diseases. One important group of these expression factors are the retinoid-related orphan receptors. To assess compounds that may interfere with the retinoid-related orphan receptor gamma (ROR-gamma) transcription factor, a cell-based luciferase assay was used. The CHO cell-based assay utilizes a TET-inducible ROR expression factor and ROR response element-LUC reporter gene. Reporter gene activity was induced using Doxycycline Hyclate and measured after 16 hr incubation. Tet-on ROR gamma CHO cells were used to screen against the Tox21 10K compound library for ROR gamma antagonists by quantification of decreased reporter gene activity in terms of decreased luminescence.
# Tox21 Assay Protocol Summary: Tet-on ROR gamma CHO cells were dispensed at 1,000 cells in 4 uL of culture medium per well into white wall/solid bottom 1536-well plates using a Multidrop Combi (Thermo Scientific, Waltham, MA) dispenser. Following incubation at 37 C and 5% CO2 for 4 hr, 23 nL of compounds dissolved in DMSO, positive controls or DMSO only were transferred by a Pintool station (Kalypsys, San Diego, CA) and after 2 hr incubation at 37 C, one ul of 1 uM (final concentration) of Doxycycline Hyclate was added to all the wells by using a Flying Reagent Dispenser (FRD) (Aurora Discovery, San Diego, CA). After 16 hr incubation at 37 C and 5% CO2, 5 uL of ONE-Glo reagent (Promega Corporation, Madison, WI) was added to each assay plate using FRD. After 30 min incubation at room temperature, luminescence was quantified on a ViewLux plate reader (Perkin Elmer, Waltham, MA).
# On the % scale 0 is the no-effect control and ±100 the full control effect; potency means the concentration at half of the fitted maximal effect.
SMILES,"activity change, negative = inhibition",Potency
C1CN2CCC1CC2,1.45% [at 42.5 µM] (inactive),
CC(Cc1ccccc1)NCCn1cnc2c1c(=O)n(C)c(=O)n2C (stereo not given),-26.6% (inactive),
CCN(CCO)CCn1c(Cc2ccccc2)nc2c1c(=O)n(C)c(=O)n2C,8.88% [at 42.5 µM] (inactive),
[P]#[In],1.45% (inactive),
CCCCCCC1CCOC1=O (stereo not given),8% (inactive),
CCOP(=S)(OCC)SCCl,-21.1% (inactive),
S=C=S,37.8% (inactive),
BrCCc1ccccc1,-9.64% (inactive),
COc1ccccc1OC,-10.2% (inactive),
CCC1(c2ccccc2)CCC(=O)NC1=O (stereo not given),-1.13% [at 42.5 µM] (inactive),
COc1cccc([C@@]2(O)CCCC[C@@H]2CN(C)C)c1,22.5% [at 42.5 µM] (inactive),
CCNc1nc(Cl)nc(NC(C)(C)C)n1,-25.1% (inactive),
CC(C)(N)Cc1ccc(Cl)cc1,-0.592% [at 42.5 µM] (inactive),
CC(C)NCC(O)c1ccc([N+](=O)[O-])cc1 (stereo not given),45.1% [at 42.5 µM] (inactive),
COC(=O)[C@@H](N)CCCN/C(N)=N/[N+](=O)[O-],10.8% [at 42.5 µM] (inactive),
O=C1CC(=O)NC(=O)N1,-8.9% (inactive),
CCC(=O)c1ccc(Cl)cc1,0.354% (inactive),
Cl/C=C/CCl,32.6% (inactive),
O=C(Cl)CCl,59.2% (inactive),
C=CC(=O)OCCN(C)C,-17.7% (inactive),

SMILES,"activity change, negative = inhibition",Potency
CCc1ccc(C2CCNCC2)cc1,-0.292% [at 42.5 µM] (inactive),
CCC(CC)(CNC(=O)CCCO)c1cccc(OC)c1,32.2% [at 42.5 µM] (inactive),
CON(C)C(=O)Nc1ccc(Br)cc1,50.9% (inactive),
ClCC1CO1 (stereo not given),0.861% (inactive),
CC(O)CCl (stereo not given),3.11% (inactive),
CCCOC(=O)c1cncn1C(C)c1ccccc1 (stereo not given),-7.37% [at 42.5 µM] (inactive),
CCOc1cc(OP(=S)(OC)OC)nc(CC)n1,-0.263% (inactive),
[O-][Br+2]([O-])O,2.85% [at 42.5 µM] (inactive),
CCSC(=O)Cl,-1.81% (inactive),
CCOC(=O)C(SP(=S)(OC)OC)c1ccccc1 (stereo not given),-28.4% (inactive),
CC1N=C(N)OC1c1ccccc1 (stereo not given),11.7% (inactive),
CC(C)(N)Cc1ccccc1Cl,-3.93% [at 42.5 µM] (inactive),
C[C@]12C=CC(=O)C=C1CC[C@@H]1[C@@H]2CC[C@@]2(C)[C@H]1CC[C@]2(C)O,-0.404% [at 42.5 µM] (inactive),
C/C=C/CC#N,-2.11% (inactive),
CCC(C)C(C)(COC(N)=O)COC(N)=O (stereo not given),32.2% [at 42.5 µM] (inactive),
O=P(O)(O)c1ccccc1,21.1% (inactive),
CC(C)(C)c1cc(O)ccc1O,,13.7 µM (active) and 24.3 µM (active)
CC[C@@H](CO)NC(=O)[C@@H]1C=C2c3cccc4[nH]cc(c34)C[C@H]2N(C)C1,17.2% [at 42.5 µM] (inactive),
C[C@H]1CCCC(=O)CCC/C=C/c2cc(O)cc(O)c2C(=O)O1,,20.9 µM (active) and inactive
CC(C)c1ccc(O)cc1,-1.37% (inactive),
